HCV inh: qHTS Assay for Inhibitors of Hepatitis C Virus (HCV) | Potency, µM (series often up to 41.8 µM), without a hit: top-dose activity change, negative = inhibition, actives largely listed as inhibitors | AID 651820, 2012 | Huh7.5.1 HCVcc-Cre infection, luciferase reporter, 44 h | 340,000 tested, 3.4% active; further: potency means the concentration at half of the fitted maximal effect
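A cell-based infection assay in which seeded cells (1,000 per well) receive test compound after 4 h, are inoculated with HCVcc-Cre at approximately 0.5 moi, and are incubated 44 h before luminescence detection.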
FBPA Giardia inh: qHTS Assay for Inhibitors of Fructose-1,6-bisphosphate Aldolase from Giardia Lamblia | Potency, µM (doses to about 59.6 µM), without a hit: top-dose activity, negative = inhibition, most hits filed as inhibitors | 290,000 tested, 0.71% active | A8B2U2 | purified Giardia FBPA; further: potency means the concentration at half of the fitted maximal effect; nearly all actives have a fitted effect of over 55% in size
Target sequence (A8B2U2 whole entry, looked up): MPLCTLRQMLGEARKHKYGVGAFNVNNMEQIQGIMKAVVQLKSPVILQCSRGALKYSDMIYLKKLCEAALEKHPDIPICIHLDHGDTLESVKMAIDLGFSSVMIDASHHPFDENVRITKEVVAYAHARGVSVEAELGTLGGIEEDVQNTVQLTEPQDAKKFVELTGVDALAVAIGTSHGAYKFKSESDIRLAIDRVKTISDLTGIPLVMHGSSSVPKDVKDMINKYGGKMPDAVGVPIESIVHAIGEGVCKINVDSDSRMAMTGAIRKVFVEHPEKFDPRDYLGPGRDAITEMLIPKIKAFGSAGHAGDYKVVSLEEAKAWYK
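Giardia FBPA (40 nM reagent) was preincubated 10 min at RT with compound (up to 57.5 uM final), then substrate plus GAPDH/TPI/NAD/arsenate coupling system with diaphorase/resazurin was added; resorufin fluorescence (525/598 nm) was read after 20 min.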
MARV entry inh: qHTS for inhibitors of binding or entry into cells for Marburg Virus; Potency, µM (titrated, usually from 37.8 µM), for the others: at the highest dose activity change, negative = inhibition, actives largely listed as inhibitors; AID 540276, 2011; 300,000 tested, 1.8% active; Marburg virus pseudotyped entry inhibition, cell reporter; calls by dose curve; tested in HEK293 cells; further: potency means the concentration at half of the fitted maximal effect
LASV entry inh: qHTS for Inhibitors of binding or entry into cells for Lassa Virus. Lassa virus pseudotype entry inhibition, cell reporter. Potency, µM (titrated, usually from 37.9 µM), without a hit: at the top dose activity change, negative = inhibition, usual class: inhibitors. 300,000 tested, 1.2% active. AID 540256, 2011; calls by dose curve; tested in HEK293 cells; further: potency means the concentration at half of the fitted maximal effect; nearly all actives have a fitted effect of over 50% in size
HCMV antiviral: qHTS Assay for inhibitors of the human cytomegalovirus (HCMV); HFF cells, HCMV-luciferase reporter, 72 h; active compounds read low; activity change, negative = inhibition, % at 57.5 µM; 410,000 tested, 4.5% active; AID 1259415, 2018; in the data active means activity change below about -60%; inconclusive means no clear call, values can overlap the other calls; inactive means above about -39%
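Two compound doses tested in HFFs infected with HCMV-luciferase, MOI 1 PFU/cell, 72 h at 37C. Lysate luminescence read with OneGlo; data normalized against buffer-only and 10uM Salinomycin inhibitor controls.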
FMDV antiviral: High Throughput Screening for Foot and Mouth Disease Virus Antivirals; FMDV antiviral cell-based qHTS; Potency, µM (doses to about 57.9 µM), without a hit: top-dose activity change, negative = inhibition, most hits filed as inhibitors; 410,000 tested, 1.2% active; AID 1159524, 2015; calls by dose curve; tested in HEK293T cells; further: read-out not given here; potency means the concentration at half of the fitted maximal effect; nearly all actives have a fitted effect of over 45% in size
An asterisk follows results filed as active; [ ] = dose if it differs, or a comment. Compounds with a hit are over-represented: about 8.3% of the library has one in this group of screens. Unless noted, the call rests on the fitted dose curve; in most records, active means well fitted curve in the direction sought with a large enough effect; inconclusive means small, poorly fitted or top-dose-only effect, or another doubt; inactive means no such curve, though single readings can be large; an effect the other way counts as inactive or inconclusive. On the % scale 0 is the no-effect control and ±100 the full control effect.

Screening CC(C)c1ccc(S(=O)(=O)N2CCN(C(C)C(=O)N3CCCC3)CC2)cc1 (centres undefined) returned HCV inh 19%, MARV entry inh 18%, LASV entry inh inconclusive, HCMV antiviral -70* and FMDV antiviral -18%.
Cc1ccc(-c2cc(C(=O)O)c3ccccc3n2)s1 was read as HCV inh 20%, FBPA Giardia inh -19%, HCMV antiviral 183 and FMDV antiviral 36%.
`CCOc1ccccc1NC(c1nnc(-c2ccccc2)o1)c1ccc(F)cc1Cl` (centres undefined) gave MARV entry inh -18%[46.1 µM], LASV entry inh 1%[46.1 µM], HCMV antiviral -11 and FMDV antiviral -13%.
Screening O=C(Nc1cccc(NC(=O)c2ccco2)c1)c1ccccc1 returned HCV inh inconclusive, MARV entry inh 6%[46.1 µM], LASV entry inh -3%[46.1 µM], HCMV antiviral -21 and FMDV antiviral -7%.
CC(C)(C)C1CCc2nc(NC(=O)COc3ccccc3[N+](=O)[O-])sc2C1 (centres undefined) was read as MARV entry inh 28%[46.1 µM], LASV entry inh -22%[46.1 µM], HCMV antiviral -91* and FMDV antiviral -27%.
`COC(=O)/C=C1/SC(=NC(=O)c2ccc(F)cc2)NC1=O` gave HCV inh 13%, FBPA Giardia inh 2%, MARV entry inh 14%[46.1 µM], LASV entry inh -13%, HCMV antiviral 24 and FMDV antiviral 40µM*.
For Cc1c(C(=O)N(C)C2CCOC2)sc2ncnc(NCC3(c4ccccc4)CCOCC3)c12 (centres undefined) the results were FMDV antiviral -17%.
`O=C(Nc1ccc2c(c1)CCCN2C(=O)c1cccs1)c1ccccc1Cl` gave LASV entry inh inconclusive, HCMV antiviral -67* and FMDV antiviral -17%.
Screening Oc1c(Br)cc(Br)c2cccnc12 returned HCV inh inconclusive, FBPA Giardia inh -13%, HCMV antiviral 20 and FMDV antiviral 0%.
`CCN(CC(=O)Nc1cccc(S(=O)(=O)N(C)c2ccccc2)c1)Cc1cccs1` gave HCV inh 35µM*, MARV entry inh inconclusive, LASV entry inh inconclusive, HCMV antiviral inconclusive and FMDV antiviral -29%.
Cc1nn2c(N3CCCC3)cc(C(C)C)nc2c1-c1ccccc1 was read as HCV inh 14µM*, FBPA Giardia inh 1%, MARV entry inh -3%, LASV entry inh 6%, HCMV antiviral -31 and FMDV antiviral -3%.
CCN(CC)CCNC(=O)CSc1c2c(nc3cc(Cl)ccc13)CCCC2 was read as HCV inh 10µM*, FBPA Giardia inh -4%, HCMV antiviral -99* and FMDV antiviral inconclusive.
C/C(=N/NC(=O)CNC(=O)c1ccccn1)c1ccccc1 was read as HCV inh 7%, FBPA Giardia inh -4%, MARV entry inh 3%, LASV entry inh 14%, HCMV antiviral 38 and FMDV antiviral 29%.
`CSc1ncc2c(n1)-c1ccccc1N(Cc1ccc(Cl)cc1)S2(=O)=O` gave LASV entry inh 14%[46.1 µM], HCMV antiviral -10 and FMDV antiviral -14%.
COc1ccc(-n2ncc(C(=O)NCCCN3CCCCC3)c2C2CCN(C(=O)OC(C)(C)C)CC2)cc1 was read as LASV entry inh -17%[46.1 µM], HCMV antiviral active and FMDV antiviral -1%.
For C=CCn1c(SCC(=O)/C(C#N)=C(\C)N)nc2sc(CC)cc2c1=O the results were HCV inh inconclusive, FBPA Giardia inh -7%, MARV entry inh inconclusive, LASV entry inh inconclusive, HCMV antiviral -4 and FMDV antiviral 22µM*.
`CCN(CC)CCNC(=O)c1ccc(NCN2C(=O)NC(c3ccccc3)(c3ccccc3)C2=O)cc1` gave HCMV antiviral 7.
For CCc1ccc(S(=O)(=O)NCCc2csc(-c3ccccc3)n2)s1 the results were HCV inh inconclusive, FBPA Giardia inh -14%, MARV entry inh inconclusive, LASV entry inh 10% and HCMV antiviral -63*.
For CCOc1ccccc1CNC(=O)C(C)n1nc(C)c2c(C)n(-c3ccccc3)nc2c1=O (centres undefined) the results were HCV inh 6.3µM*, MARV entry inh inconclusive, LASV entry inh -23%[46.1 µM], HCMV antiviral inconclusive and FMDV antiviral inconclusive.
